Cell growth data for 21 compounds are collected here from the supplement of paper PMC3484114.

SMILES strings stand for the structures. ± gives the standard deviation.

The test concerns OVCAR-3-derived ovarian cancer stem-like cells (spheroids). The experiment in a line: cell growth relative to untreated control; higher = more growth (less inhibition). The settings on record: 2.29 µM; 96 h. The procedure, abridged:
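Percent growth was calculated against untreated wells once blanks were subtracted and Grubbs outliers removed. The cells were OVCAR-3 spheroid-derived stem-like cells, trypsinized and plated at 50,000 cells/mL in stem cell medium on ultra-low attachment 96-well plates for a 24 h preincubation. They were then exposed to compounds at 2.29 uM for 96 h at 37°C, 5% CO2, in 4 replicate wells, and viability was measured by TOX8 resazurin fluorescence (ex 560/em 590 nm) after 4 h.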
For the compound `CN(C)c1ccc(/C=C2\CCc3ccccc3C2=O)cc1Br`, the cell growth stood at 91.4 ± 12%.

With `CCOC(=O)CCc1c(C)c2c(O)cc(O)cc2oc1=O`, the cell growth came to 100 ± 21%.

`CCCCCC(/C=C/[C@@H]1CC(=O)C[C@H]1O[Si](C)(C)C(C)(C)C)OCOCCOC` (stereo partly specified) gave a cell growth of 110 ± 24%.

On to `COC1=C(N)C(=O)c2nc(C)ccc2C1=O`, for which the cell growth is 125 ± 79%.

The compound `O=C1c2ccccc2C(=O)c2nc(-c3ccccc3)c(-c3ccccc3)nc21` had a cell growth of 137 ± 51%.

Consider `O=C(/C=C/c1c(O)ccc2ccccc12)c1cccc(O)c1`, for which the cell growth is 94.3 ± 20%.

With `O=C1C=C(Nc2cccnc2)c2ccccc2C1=O`, the cell growth was found to be 59.3 ± 11%.

`CC1(C)CC(Nc2ccc(Nc3ccccc3)cc2)CC(C)(C)N1` displayed a cell growth of 72.4 ± 10%.

Turning to `C[C@H](CN1CC(=O)NC(=O)C1)N1CC(=O)NC(=O)C1`, the cell growth came to 131 ± 20%.

Take `CN(N=O)C(=O)N[C@@H]1[C@@H](O)[C@H](O)[C@@H](CO)O[C@@H]1O`: the cell growth was found to be 104 ± 29%.

For `O=c1oc2cc(O)ccc2c2oc3cc(O)ccc3c12`, the cell growth stood at 124 ± 31%.

In turn, `c1ccc2c(c1)nnn1c3cnccc3nc21` gave a cell growth of 58.8 ± 9.3%.

Consider `Cc1nc2c(nc1C)C(=O)c1ccccc1C2=O`, for which the cell growth is 54.6 ± 6.1%.

In turn, `Cc1cccc(Cl)c1NC(=O)/C=C/c1ccccc1` displayed a cell growth of 102 ± 14%.

Compound `NC(=Nc1nc(-c2ccccn2)cc2ccccc12)c1ccccn1` returned a cell growth of 9.1 ± 2.3%.

In the case of `CS(=O)(=O)OCCCCOS(C)(=O)=O`, the cell growth came out at 121 ± 16%.

`CC(C)c1ccc(O)c(=O)cc1` returned a cell growth of 66.5 ± 20%.

`O=C(OCC12CC3CC(CC(C3)C1)C2)c1ccc(NCc2cc(O)ccc2O)cc1` gave a cell growth of 159 ± 28%.

Turning to `COc1ccc(Cc2nc3ccccc3s2)cc1OC`, the cell growth came out at 98.9 ± 21%.

Turning to `COc1ccc(S(=O)(=O)N/N=C/C(=O)O)cc1`, the cell growth was determined as 117 ± 15%.

As for `CC(C)(C)c1ccc(O)c(CN(Cc2cc(C(C)(C)C)ccc2O)C2CCCCC2)c1`, the cell growth stood at 145 ± 56%.
